Compounds with a hit are over-represented: about 2.2% of the library has one in this group of screens.
HIF activator: HIF pathway transcriptional activation; activation, % at 7.5 µM (by protocol); 300,000 compounds, 0.32% hits; U2OS HRE-luciferase reporter, luminescence; normalized: DMSO 0%, desferrioxamine 100%;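 active = mean activation of at least 10% of the iron chelator positive control signal, with at least half of replicates also reaching 10%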
CHT allo act: human CHT allosteric activation. Q9GZV3. CHT-expressing cells, membrane potential dye, choline EC20; hits give high values; LV-AA mutant CHT in HEK293 cells. B-score at 10 µM. 310,000 compounds, 0.49% hits. AID 488977;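 active = initial fluorescence not abnormally high and integrated response B-score, plate-corrected, over 3 SD above library mean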
Target sequence (Q9GZV3 whole entry, looked up): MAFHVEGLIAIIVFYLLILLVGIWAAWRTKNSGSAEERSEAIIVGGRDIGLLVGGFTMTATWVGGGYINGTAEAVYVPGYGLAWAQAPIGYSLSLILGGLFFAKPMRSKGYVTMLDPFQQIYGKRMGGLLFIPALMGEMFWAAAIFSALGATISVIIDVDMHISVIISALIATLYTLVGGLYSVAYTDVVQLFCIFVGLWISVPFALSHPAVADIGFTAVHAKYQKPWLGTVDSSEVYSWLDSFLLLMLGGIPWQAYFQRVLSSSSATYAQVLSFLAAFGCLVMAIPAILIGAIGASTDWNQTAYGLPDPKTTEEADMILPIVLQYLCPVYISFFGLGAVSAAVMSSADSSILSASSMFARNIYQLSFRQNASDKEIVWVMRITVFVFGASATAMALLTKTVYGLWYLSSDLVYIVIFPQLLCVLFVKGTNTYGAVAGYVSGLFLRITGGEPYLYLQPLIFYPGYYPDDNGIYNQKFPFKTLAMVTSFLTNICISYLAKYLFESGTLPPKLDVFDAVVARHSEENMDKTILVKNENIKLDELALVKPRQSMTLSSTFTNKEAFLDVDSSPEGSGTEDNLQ
VLA-4 inh: inhibition in a human VLA-4 binding assay | P13612 | VLA-4 expressing cells, ligand binding flow cytometry | inhibition, % (about 7 µM as worked out from the volumes in the protocol) | 330,000 compounds, 0.2% hits | AID 2557; in the data active = inhibition above about 50%
CHT block: human CHT choline transport inhibition; 310,000 compounds, 0.86% hits; Q9GZV3; B-score at 10 µM; CHT-expressing cells, membrane potential dye, choline response; hits give low values;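 active = B-score over 3 SD under the library average, and starting fluorescence ratio not unusually high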;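 also: choline stimulus applied at its EC90 after an EC20 pre-addition; B-score computed on integrated fluorescence ratio after choline addition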
Platelet DG rel: modulates dense granule release in human platelets. AID 1663. human platelet-rich plasma, SFLLRN dense granule ATP release, luminescence. inhibition, %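 (compounds screened at 7.5 µM in platelet-rich plasma)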. 300,000 compounds, 0.22% hits;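 active = mean replicate score, as percent of positive control, at or above 50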
AI-2 QS modul: modulates the Vibrio harveyi AI-2 quorum sensing system; 300,000 compounds, 0.4% hits; activity change, % at 7.5 µM; Vibrio harveyi JMH597 AI-2 luminescence/OD600 ratio, 9 h; hits give low values; strain lacks LuxN and CqsS sensors; 0 = neutral-control median; in the data active = activity change below about -75%, passing the limit was not always enough;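 also: luminescence divided by OD600 gain over 9 h not by final OD600 alone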
* = called active by the depositor; i = inactive; nt = not tested or not shown.

SMILES	HIF activator	CHT allo act	VLA-4 inh	CHT block	Platelet DG rel	AI-2 QS modul
O=C(O)c1cc(O)c2c(c1)[C@H]([C@H]1c3cc(C(=O)O)cc(O)c3C(=O)c3c(O[C@@H]4O[C@H](CO)[C@@H](O)[C@H](O)[C@H]4O)cccc31)c1cccc(OC3O[C@H](CO)[C@@H](O)[C@H](O)[C@H]3O)c1C2=O (some centres undefined)	-1	i	2	i	2	19
CCc1[nH]nc(C(=O)N2CCCC(Nc3cccc(F)c3)C2)c1C (centres undefined)	1	i	-24	i	11	15
COc1ccc(CC(NC(C)=O)C(=O)NC2CCN(C(=O)Nc3ccc(Cl)cc3)CC2)cc1OC (centres undefined)	37*	i	20	i	4	11
COc1ccc(-c2nnc(NC(=O)c3ccc([N+](=O)[O-])o3)o2)c(OC)c1	0	i	15	i	2	-88*
O=C(N/N=C/c1ccccc1OC(F)F)c1cc(-c2ccncc2)nc2ccccc12	1	i	-11	-6*	2	10
CCCCc1ccc(S(=O)(=O)Nc2nnc(C)s2)cc1	-52	i	4	i	-11	-98*
C/C(CC(=O)Nc1cccc2c1CCCC2)=N\NC(=O)c1ccccc1N	4	i	-1	i	6	17
Nc1ncnc2c1ncn2C1OC(CO)C(O)C1N (centres undefined)	0	i	-69	i	-2	2
COc1ccccc1C(=O)NNC(=S)NC(=O)c1cccs1	1	i	14	i	0	61
COc1cccc(-c2nc(-c3ccccc3)c(-c3ccccc3)[nH]2)c1OCC(=O)O	1	i	-4	-6.6*	0	10
CC(C)N1C[C@@]23C=C[C@@H](O2)C(C(=O)OCc2ccccc2)[C@H]3C1=O (some centres undefined)	0	i	-2	i	56*	12
O=C(CCc1ccccc1)Nc1ccc2c(c1)OCO2	3	i	19	i	4	-69
CC(C)(C)c1ccc(CNc2ccc([N+](=O)[O-])cn2)cc1	4	i	11	i	-1	-83*
CCCc1ccc(C(=O)O/N=C(\N)c2ccccn2)cc1	-4	i	3	i	77*	-10
NC(N)=N/N=C/c1ccc(Cl)cc1Cl	0	i	24	-7.9*	-1	15
CCCSc1nc2sc3c(c2c(=O)n1CC)CC(C)(C)OC3	-1	i	-5	i	0	8
C[C@@H]1CN([C@@H](C)CO)C(=O)c2cc(NC(=O)C3CC3)ccc2O[C@@H]1CN(C)Cc1ccc(Cl)c(Cl)c1	nt	nt	27	nt	nt	nt
CC(C)c1ccc(NC(=O)COc2ccccn2)cc1	1	i	12	i	-4	-83*
COc1ccc(-c2nn(-c3ccccc3)cc2CNC[C@H]2O[C@@H](n3cnc4c(N)ncnc43)[C@H](O)[C@@H]2O)cc1	nt	nt	-18	nt	nt	nt
Cc1ccsc1C(=O)Nc1ccc(OCc2ccccc2)cc1	2	i	-13	i	79*	46
COc1ccc(C(=O)Nc2cc([N+](=O)[O-])ccc2N2CCN(C)CC2)cc1	-1	i	6	i	-6	26
COc1ccc(N/C=C/C(=O)c2ccccc2)cc1	4	i	6	i	56*	14
Cc1ccccc1N=CC1=C(O)c2ccccc2C1=O	-6	i	-3	i	58*	16
COc1ccc(CCC(=O)Nc2cccc(Cl)c2)cc1	0	i	26	i	0	-83*
Cc1ccc(C(=O)NCCS(=O)(=O)N2CCN(c3ccccc3F)CC2)cc1[N+](=O)[O-]	-1	i	0	i	-1	35
SMILES	HIF activator	CHT allo act	VLA-4 inh	CHT block	Platelet DG rel	AI-2 QS modul
O=C(NC1CC1)C1CCN(C2CCN(C(=O)Cc3ccc4c(c3)OCO4)CC2)CC1	nt	i	4	-10*	6	6
Cc1cccc2nc(CSc3nc4ccccc4o3)cn12	1	i	1	i	15	-93*
CC(=O)NC(c1ccc(C)cc1)c1cc(Cl)c2cccnc2c1O (centres undefined)	9.8*	i	-2	i	-4	-50
COc1cccc(CN2CC(C(=O)NCc3ccc(Cl)s3)CCC2=O)c1 (centres undefined)	-1	nt	nt	nt	5	17
COc1cccc(-n2nnc(S(=O)(=O)c3ccc(C)cc3)c2N)c1	0	i	-1	i	4	-92*
Cc1cccc(CCN2CCN=C2Nc2ccccc2)c1	nt	i	-9	i	nt	nt
O=C(CSc1nnc(-c2cccc(Br)c2)o1)N1CCOCC1	1	i	0	i	0	-4
COc1ccc(OC)c(N(C)S(=O)(=O)c2cc3c(cc2C)NC(=O)CO3)c1	0	i	3	i	-2	-1
CCS(=O)(=O)c1nc(S(=O)(=O)c2ccc(C)cc2)c(N2CCC(O)CC2)s1	0	i	9	i	-4	11
CCN(C[C@H]1N[C@@](Cc2ccccc2)(C(=O)OC)[C@H]2C(=O)N(C)C(=O)[C@@H]12)C(=O)Nc1ccccc1	nt	nt	31	nt	nt	nt
CCO[C@H]1OC(C(=O)N2CCCCCCC2)=C[C@@H](c2ccccc2)[C@@H]1CCCO	0	i	nt	i	0	8
Cn1nc(-c2ccccn2)nc2c(=O)n(C)c(=O)nc1-2	-4	i	33	i	148*	-92*
O=C(N/N=C/c1ccc([N+](=O)[O-])o1)C(O)c1ccccc1 (centres undefined)	0	i	-6	i	0	-89*
O=C(NCc1ccc(F)cc1)C1CCN(S(=O)(=O)c2cccc3nonc23)CC1	-1	i	-9	i	-7	nt
Cc1cnc(C)c(N2CCN(Cc3nc(-c4ccccc4)no3)CC2)n1	0	i	0	i	50*	22
CCN(CC)c1ccc(NC(=O)CSc2nc3nc(C)cc(C)c3c(=O)[nH]2)cc1	386*	i	-32	i	6	46
COc1ccc(N2C(=O)[C@@H]3C(c4cccnc4)=NO[C@@H]3C2=O)cc1	30*	i	-4	i	-19	11
O=C(Cn1c2ccc(F)cc2c2nc3n(c(=O)c21)CCS3)NCC1CCCO1 (centres undefined)	0	i	-2	i	-3	11
COc1cc(/C=N/n2cnnc2)ccc1OCC(=O)N1CCOCC1	-1	9.6*	7	i	2	23
COc1cc2c(cc1OC)C(Cc1ccc(O)c(Oc3ccc(C[C@H]4c5cc(OC)c(OC)cc5CCN4C)cc3)c1)N(C)CC2 (some centres undefined)	nt	nt	-2	nt	nt	nt
C/C(=N\NC(=O)c1ccccc1NC(=O)c1ccc(Cl)cc1)c1ccncc1	1	i	-8	i	96*	14
Oc1ccc(N=Nc2ccccc2-c2nn[nH]n2)c(O)c1	0	i	1	i	0	0
Cc1cc(C(=O)OCC(=O)Nc2cccc(S(=O)(=O)N(C)C)c2)c(C)o1	-1	i	2	i	-7	-89*
c1ccc(-c2ncc(CSc3nncn3-c3ccccc3)s2)cc1	0	i	-7	i	-4	27
COc1ccc(N=CC2=C(O)c3ccccc3C2=O)c(OC)c1	-3	i	13	i	51*	23
Cc1c(C)n(CCc2ccccc2)c2ncnc(NCCCN(C)C)c12	-29	i	22	i	-7	41
